Only some compounds are listed: those with a hit (about 17% of all), similar ones and a draw of the others.
HT1080-NT tox = kills 2HG-producing HT-1080-NT fibrosarcoma cells; AID 686970; 1.6% of 360,000 active; HT-1080-NT fibrosarcoma viability, CellTiter-Glo ATP luminescence, 48 h; Potency, µM (titrated, usually from 46.1 µM), without a hit: at the top dose activity, negative = less viability, actives largely listed as cytotoxic;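 also: NT is the 2HG producing partner of a matched IDH1 knockdown line; 0% = DMSO-treated cells and -100% = media-only wells without cells; nearly all actives have a fitted effect of over 55% in size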
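HT-1080-NT; 750 cells/well; 5% FBS RPMI; 48 h compound, 37 degrees C; CellTiter-Glo luminescence; curve fitting and curve-class assignment.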
HepG2 tox = kills HepG2 cells in TGF-b inhibitor counter-screen. 0.76% of 410,000 active. Potency, µM (series often up to 46.1 µM), inactives show at the top dose activity change, negative = cytotoxicity, most hits filed as cytotoxic. HepG2 CAGA-GFP viability, ATP luminescence, 18 h. AID 588856
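HepG2 CAGA-GFP cells (1000/well, DMEM with 1% FBS) received compound, then TGF-beta at 500 pg/mL final, and were incubated 18 hours at 37 degrees C. Viability was read by CellTiter-Glo luminescence. Media-only wells were set as complete cell-killing and DMSO as no toxicity.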
HT1080 IDH1KD tx = HT-1080 IDH1 knockdown cell toxicity (counter line). Potency, µM (doses to about 46.1 µM), for inactives: at the highest dose activity, negative = toxicity, usual class: cytotoxic. 2% of 360,000 active. AID 686971. HT-1080 IDH1 knockdown viability, ATP luminescence, 48 h;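 also: 0% = DMSO wells and -100% = cell-free medium wells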
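HT-1080-IDH1KD cells (IDH1 knocked down), 750/well in RPMI with 5% FBS, treated with compound 48 h at 37 degrees C. Viability by CellTiter-Glo luminescence, normalised to DMSO and no-cell wells; concentration-response curves classed.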
DT40 TDP1 CPT = growth inhibition of DT40 Tdp1-/-;hTDP1 cells with camptothecin (screen for TDP1 inhibitors); chicken DT40 Tdp1-/-;hTDP1 cells + 20 nM CPT, ATP luminescence, 48 h; Potency, µM (top dose mostly 46.2 µM), inactives show top-dose activity change, negative = growth inhibition, hits mostly inhibitors; 12% of 420,000 active; also: % is scaled to controls: 0 for no effect and ±100 for the full control effect; nearly all actives have a fitted effect of over 55% in size
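Chicken DT40 Tdp1-/- cells complemented with human TDP1, 400 cells/well, exposed to compounds plus 20 nM camptothecin for at least 48 h at 37 C; viability read as ATP content by CellTiter-Glo luminescence.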
TGFb inhibitor = inhibitors of TGF-b signaling; HepG2 CAGA-GFP TGF-b/SMAD3 reporter, GFP fluorescence, 18 h; TGF-beta stimulated, 500 pg/mL final; Potency, µM (series often up to 46.1 µM), without a hit: top-dose activity, negative = inhibition, actives largely listed as inhibitors; 1.2% of 410,000 active; AID 588855; also: % is scaled to controls: 0 for no effect and ±100 for the full control effect; nearly all actives have a fitted effect of over 65% in size
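Per well, imaged GFP fluorescence of HEPG2 CAGA-GFP cells gives the signal; cells get compound, then TGF-beta (500 pg/mL final), 18 h at 37 degrees C; %Activity versus -TGF-beta and +DMSO controls.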
DT40 TDP1 no CPT = qHTS for Inhibitors of human tyrosyl-DNA phosphodiesterase 1 (TDP1): qHTS in cells in absence of CPT; DT40 Tdp1-/- hTDP1 cells, no CPT, ATP luminescence, 48 h; Potency, µM (highest dose often 46.2 µM), inactives show at the highest dose activity change, negative = growth inhibition, hits mostly inhibitors; 15% of 420,000 active; also: % is scaled to controls: 0 for no effect and ±100 for the full control effect; nearly all actives have a fitted effect of over 55% in size
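Seeded 400 DT40-hTDP1 cells/well (vehicle DMSO, no 20 nM CPT); pinned compounds; ≥48 hr at 37 °C; CellTiter-Glo luminescence as viability measure.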
* marks the source's active call; other numbers are inactive results; ? = inconclusive; . = no result given; [ ] = dose if it differs, or a comment. Calls follow the shape of the dose curve; as a rule, active = well fitted curve in the direction sought with a large enough effect; inconclusive = small, poorly fitted or top-dose-only effect, or another doubt; inactive = no such curve, though single readings can be large; an effect the other way counts as inactive or inconclusive. Potency is read from the fitted curve at half-maximal effect.

SMILES	HT1080-NT tox	HepG2 tox	HT1080 IDH1KD tx	DT40 TDP1 CPT	TGFb inhibitor	DT40 TDP1 no CPT
CC(=O)O[C@H]1C(=O)[C@@]2(C)C([C@H](OC(=O)c3ccccc3)[C@]3(O)C[C@H](OC(=O)[C@H](O)[C@@H](NC(=O)Cc4ccccc4)c4ccccc4)C(C)=C1C3(C)C)[C@]1(OC(C)=O)CO[C@@H]1C[C@@H]2O (some centres not stated)	0.52µM*	-19%	?	0.18µM*	?	0.18µM*
CCC(=O)N1N=C(c2c(O)n(C)c(=O)n(C)c2=O)CC1c1ccccc1 (configuration not stated)	?	5%	6.5µM*	3.7µM*	-23%	4.1µM*
CCC1(CCC(C)C)C(=O)NC(=S)NC1=O	5%	-17%	11%	7%	-6%	-5%
CN1CCN(c2c[nH]c(=O)[nH]c2=O)CC1	2%	-5%	3%	3%	9%	5%
CC(=O)c1ccc2c(c1)C1C(Cl)C(Sc3ccccc3[N+](=O)[O-])CC1C(c1ccccc1[N+](=O)[O-])N2 (configuration not stated)	-14%	1%	-17%	10µM*	-3%	13µM*
COc1ccc(N=Cc2c(O)n(-c3ccc(C)cc3)c(=O)[nH]c2=O)cc1	-12%	8%	-9%	-26%	18%	-4%
CCn1cc2nc(SCc3c(F)cccc3Cl)n(CCc3ccccc3)c(=O)c2n1	.	-26%	.	15µM*	?	23µM*
O=C(c1cc2cc(F)ccc2[nH]1)N1CCC2(CC1)OCCO2	-1%	-24%	0%	?	11%	?
COc1ccc2o/c(=N\O)c(C(=O)Nc3ccc(C)cc3)cc2c1	3%	-9%	10%	23µM*	-14%	?
O=c1[nH]c2ccccc2n1C1CCN(C(c2cc3ccccc3o2)c2nnnn2-c2ccc3c(c2)OCCO3)CC1 (configuration not stated)	?	-15%	18µM*	?	-21%	15µM*
CCCCN1C(=O)NC(=O)C2(Cc3c(nc4ccccn4c3=O)N3CCc4ccccc4C32)C1=O (configuration not stated)	-10%	-33%	1%	-19%	4%	-15%
O=C1C(=O)c2cccc3cccc1c23	0%	7%	6%	0.58µM*	?	0.65µM*
CCOC(=O)c1cc2ccccc2n1C1CCN(Cc2ccccc2)CC1	?	.	?	?	.	16µM*
O=C(CCCCCCCCCCC(=O)NCc1cccnc1)NCc1cccnc1	?	-16%	4.6µM*	?	6%	?
Cc1cc(C)cc(NC(=O)CSc2oc(-c3cccs3)nc2S(=O)(=O)c2ccc(Br)cc2)c1	.	-6%	.	5.8µM*	-2%	6.5µM*
O=C(NC1CCCCC1)c1ccc(CSc2nc3ccncc3n2Cc2ccc(F)cc2)cc1	.	4%	.	?	9%	?
O=[N+]([O-])c1cnc[nH]1	.	4%	.	-9%	22%	-4%
COC(=O)C1=C(c2ccc(Cl)c(C(F)(F)F)c2)C[C@@H]2CC[C@H]1N2C	0%	-10%	0%	?	1%	-13%
CN(C)C(=O)Oc1ccc(Br)cc1C(=O)Nc1ccc(F)c(Cl)c1	?	-35%	?	23µM*	?	23µM*
O=C1NC(=O)C(=Cc2ccc(Sc3ccccc3)o2)C(=O)N1	18µM*	-185%	13µM*	?	-49%	15µM*
COc1ccc2cc1Oc1ccc(cc1)C[C@H]1c3cc(c(OC)cc3CCN1C)Oc1c(OC)c(OC)cc3c1[C@@H](C2)N(C)CC3	-19%	-22%	-14%	?	-38%	23µM*
CN(C(=O)Oc1ccc(C(=O)c2ccc(Cl)cc2)cc1)c1ccccc1	-5%	11%	-4%	23µM*	16%	16µM*
CN1c2ccc([N+](=O)[O-])cc2CC2(C(=O)NC(=O)N(c3ccc(Br)cc3)C2=O)C1c1ccccc1 (configuration not stated)	0%	4%	-2%	18µM*	-30%	18µM*
O=C(NC(=O)c1c(F)cccc1F)Nc1cc(Cl)c(F)c(Cl)c1F	0%	-20%	-2%	-9%	?	?
CCc1cc(-c2cnnn2Cc2ccc3ccccc3c2)ccc1-c1cn(CC(C)C)nn1	4%	-13%	7%	26µM*	?	21µM*
SMILES	HT1080-NT tox	HepG2 tox	HT1080 IDH1KD tx	DT40 TDP1 CPT	TGFb inhibitor	DT40 TDP1 no CPT
O=C(NCCc1ccc(F)cc1)C(=O)NCC(c1cccs1)S(=O)(=O)c1ccc(Cl)cc1 (configuration not stated)	.	-18%	.	15µM*	-11%	12µM*
CN1[C@H](CC(=O)c2ccccc2)CCC[C@H]1C[C@H](O)c1ccccc1	.	.	.	-2%	.	-25%
Cc1ccc2nc(-c3ccncc3)cc(C(=O)N3CCC4(CC3)OCCO4)c2c1	-7%	-8%	-6%[9.24 µM]	-21%	?	?
CN(Cc1cccc(-c2ccncc2)c1)C(=O)Oc1ccccc1Cl	-17%	.	-29%	?	.	?
CC(C)(C)n1nnnc1C(c1ccccc1)N1CCC2(CC1)C(=O)NCN2c1ccccc1 (configuration not stated)	-1%	7%	2%	?	-10%	?
O=C1C(=O)c2ccccc2-c2ccccc21	0.92µM*	1.3µM*	1.2µM*	0.52µM*	1.1µM*	0.58µM*
CN(N=O)c1cc(O)ccc1O	.	-93%	.	.	?	.
O=C(N/N=C\c1ccc(COc2ccc([N+](=O)[O-])cc2)o1)c1cccc(Cl)c1	-18%	-22%	-26%	-14%	-15%	?
CN(C=O)CP(=O)(O)CN(C)C=O	12%	5%	7%	14%	-6%	-23%
Nc1ccc(CC(N)c2csc(Nc3ncccn3)n2)cc1 (configuration not stated)	-14%	-4%	-30%	18µM*	-5%	10µM*
O=NN(CCCl)C(=O)NCCCl	20%	-2%	4%	?	2%	?
COC(=O)C1=C(c2ccc(S(C)(=O)=O)cc2)C[C@@H]2CC[C@H]1N2C(=O)NCCS(C)=O (some centres not stated)	9%	-1%	10%	17%	2%	-8%
CCn1cc2nc(SCc3cccc(C(F)(F)F)c3)n(Cc3ccc(OC)cc3)c(=O)c2n1	.	-28%	.	21µM*	?	15µM*

Screens (PubChem BioAssay)
